# PubChem BioAssay AID1347087 (National Center for Advancing Translational Sciences (NCATS), 2019)
# Records with an inconclusive call do not appear. Active and inactive are the calls of the source. Calls follow the shape of the full dose curve.
# Assay: qHTS for Inhibitors of the Functional Ribonucleoprotein Complex (vRNP) of Lassa (LASV) Arenavirus: LASV Confirmatory Screen - GLuc reporter signal
# Details: LASV minigenome vRNP, Gaussia luciferase reporter; series mostly up to 53.9 µM
SMILES,Potency,"activity, negative = inhibition"
CC(=O)OCC(=O)[C@@]12N=C(C)O[C@H]1C[C@H]1[C@@H]3CCC4=CC(=O)C=C[C@]4(C)[C@@H]3[C@@H](O)C[C@@]12C,inactive,
C=C(C)[C@H]1Cc2c(ccc3c2O[C@@H]2COc4cc(OC)c(OC)cc4[C@@H]2C3=O)O1,0.0306 µM (active),
COC(=O)c1nc(Cl)c(Cl)nc1N,4.85 µM (active),
COCCOC(=O)C1=C(C)NC(C)=C(C(=O)OC/C=C/c2ccccc2)C1c1cccc([N+](=O)[O-])c1 (stereo not given),27.3 µM (active),
CCc1cncnc1N1CCN(Cc2nc3ccc(C(F)(F)F)cc3[nH]2)CC1,3.95 µM (active),
Cc1cc2c(C(C)C)c(O)c(O)c(C=O)c2c(O)c1-c1c(C)cc2c(C(C)C)c(O)c(O)c(C=O)c2c1O,9.68 µM (active),
CC(C)=CCC/C(C)=C/CC/C(C)=C/CC[C@]1(C)CCc2c(C)c(O)c(C)c(C)c2O1,,-9.56% [at 6 µM] (inactive)
CCn1c(-c2nonc2N)nc2cnc(Oc3cccc(NC(=O)c4ccc(OCCN5CCOCC5)cc4)c3)cc21,2.73 µM (active),
N#CC(=C(\N)Sc1ccccc1N)/C(C#N)=C(/N)Sc1ccccc1N,0.0685 µM (active),
CC12C(=O)OC(=O)C1(C)C1CCC2O1 (stereo not given),9.68 µM (active),
CCN(CC)C(=O)N[C@@H]1C=C2c3cccc4[nH]cc(c34)C[C@@H]2N(C)C1,inactive,
C=C1CC[C@@H]2[C@](C)(CO)[C@H](O)CC[C@@]2(C)[C@@H]1/C=C/C1=CCOC1=O,21.7 µM (active),
CC(C)(C)C1CCC(CC2=C(O)c3ccccc3C(=O)C2=O)CC1 (stereo not given),6.85 µM (active),
Nc1ccc([N+](=O)[O-])cc1O,0.396 µM (active),
CCCCCC[C@H]1C(=O)O[C@H](C)[C@H](NC(=O)c2cccc(NC=O)c2O)C(=O)O[C@@H](C)[C@@H]1OC(=O)CC(C)C,0.0306 µM (active),
CO/C=C(/C(=O)OC)c1ccccc1Oc1cc(Oc2ccccc2C#N)ncn1,6.27 µM (active),
CCCCC[C@H](O)/C=C/C=C/C/C=C\CCCC(=O)O,,4.46% [at 0.666 µM] (inactive)
Clc1nccc2c1ccc1ccccc12,inactive,
COc1cccc(-c2ccc(NC(=O)C3=C(C(=O)O)CCC3)c(F)c2)c1,6.85 µM (active),
C=C(C)C1Cc2c(ccc3c2OC2COc4cc(OC)c(OC)cc4C2C3=O)O1 (stereo not given),0.0217 µM (active),
CC(O)(P(=O)(O)O)P(=O)(O)O,inactive,
FC(F)(F)c1ccc(C=Cc2nc(COc3ccc(CCCCn4ccnn4)cc3)co2)cc1,0.0153 µM (active),
O=C(Nc1ccc([N+](=O)[O-])cc1Cl)c1cc(Cl)ccc1O,0.968 µM (active),
CC1OC(=O)[C@@H](C(C)C)NC(=O)C(C(C)C)OC(=O)[C@H](C(C)C)NC(=O)C(C)OC(=O)[C@@H](C(C)C)NC(=O)C(C(C)C)OC(=O)[C@H](C(C)C)NC(=O)C(C)OC(=O)[C@@H](C(C)C)NC(=O)C(C(C)C)OC(=O)[C@H](C(C)C)NC1=O (stereo not given in full),0.153 µM (active),
O=C(Nc1ccccc1)c1cc([N+](=O)[O-])ccc1Cl,24.3 µM (active),
